# The panel holds about 83,000 compounds, 20% with a hit somewhere; the sample as a whole holds those more often.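 Each cell line was grown in a 96-well plate and treated with one concentration of compound for 48 hours. Values below 10 were considered active.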 A number with no mark means an inactive call. The source made the active and inactive calls.
# What was measured:
# Experiment in all cases: NCI-60 one-dose screen, 48 h (100 = growth as untreated, 0 = no growth, -100 = all killed)
# Conditions in all cases: 10 µM unless noted
# T-47D breast = system: T-47D breast
# BT-549 breast = system: BT-549 breast
# MDA-MB-435 melanoma = system: MDA-MB-435 melanoma
# SW-620 colon = system: SW-620 colon
# MCF7 breast = system: MCF7 breast
# HCT-116 colon = system: HCT-116 colon
# HCC-2998 colon = system: HCC-2998 colon
# KM12 colon = system: KM12 colon
Compound,growth (T-47D breast),growth (BT-549 breast),growth (MDA-MB-435 melanoma),growth (SW-620 colon),growth (MCF7 breast),growth (HCT-116 colon),growth (HCC-2998 colon),growth (KM12 colon)
CCOC(=O)C1=C(C)NC(C)=C(C(=O)OCc2ccccc2)C1c1cccc(C#N)c1 (configuration not stated),27%,31.7%,-10.4% (active),29.7%,21.2%,13.2%,70.8%,25.5%
COc1cc(/C=C2/C(=O)Nc3ccc(Cl)cc32)ccc1OCc1ccc(Cl)cc1,80.5%,101%,91.3%,59.7%,49%,47.9%,107%,100%
N#Cc1c(-c2ccc(F)cc2)cc(-c2c[nH]c3ccccc23)nc1-c1c[nH]c2ccccc12,89.9%,109%,107%,107%,89.3%,105%,109%,101%
COc1ccc2c(c1)C=CC1(O2)Oc2ccc(OC)cc2C=C1C (configuration not stated),45%,26.5%,-35.3% (active),29.8%,12.1%,12.4%,24.1%,27.9%
COc1cc(/C=N\NC(=O)c2ccc3nc(-c4ccc(Br)cc4)[nH]c3c2)cc(OC)c1OC,9.41% (active),38%,52.5%,79.1%,6.5% (active),18%,73.1%,47.1%
CCCCSC1=C(Cl)CN(c2ccc(Cl)cc2)C1=O,72.7%,112%,107%,104%,26.2%,93.4%,107%,98.7%
COc1ccc(NC(=O)CCCCCCNC(=O)C(O)(O)C(F)(F)F)cc1,18.7%,76.4%,38.8%,10.2%,38.4%,7.44% (active),55.9%,41.6%
Cc1csc(/N=C(N)/N=C(\N)c2cccs2)n1,95.9%,134%,106%,106%,81.2%,107%,116%,97.8%
O=C(CCCCCCN1CC(=O)N2[C@@H](c3ccccc3Br)c3[nH]c4ccccc4c3C[C@H]2C1=O)NO,19.2%,87.1%,27.8%,24.7%,21.4%,12.7%,56.9%,73%
Cc1ccc(C)c(NC2=C(Cl)C(=O)c3nc(C)ccc3C2=O)c1,-58% (active),-5.46% (active),-82.4% (active),-49.2% (active),-58.5% (active),-74.1% (active),17.7%,36.7%
N#Cc1c(-c2cccs2)cc(-c2cnccn2)nc1SCC(=O)N/N=C/c1ccncc1,101%,113%,104%,112%,92.5%,101%,109%,100%
CC1=C(C)C(=O)C(Nc2cccc(C(=O)OC(C)(C)C)c2)=CC1=O,65%,82.6%,87.1%,94.8%,46%,75.2%,103%,88.7%
Cc1ccc(Nc2nc(SC(C)C)nc(-c3ccccc3)c2C#N)cc1,88.4%,79.6%,102%,89.2%,92.3%,92.1%,88.2%,96.1%
Cc1ccccc1N1CCN(C2=C(Cl)C(=O)c3ncccc3C2=O)CC1,-52.5% (active),99.1%,-62.9% (active),-27.8% (active),-29.3% (active),-95.2% (active),105%,87.2%
C#C[C@]1(O)CC[C@H]2[C@@H]3CC=C4c5sc(N(C)c6ccccc6)nc5CC[C@]4(C)[C@H]3CC[C@@]21C,75.2%,74.6%,89.9%,92.3%,67.3%,48.4%,109%,54.6%
O=C1[C@@H]2Cc3c([nH]c4ccccc34)[C@H](c3ccc(Cl)cc3)N2C(=O)CN1C1CCN(Cc2ccccc2)CC1,74.5%,72.1%,54.8%,61.3%,16.2%,25.5%,51.4%,57.6%
O=C(COc1ccc(/C=C2\C(=O)Nc3cc(Cl)ccc32)cc1)Nc1ccc(Cl)cc1,68%,70.3%,51.2%,55.3%,47.1%,54.8%,96.1%,36.4%
COc1ccc(Cn2cc(C#N)c(N)c2C(C)=O)cc1,96.8%,114%,104%,111%,90.4%,108%,107%,98.7%
CCCCCc1ccc(S(=O)(=O)Nc2cc(-c3csc(N)n3)ccc2OC)cc1,83%,102%,107%,110%,66.1%,95.1%,111%,99.6%
O=S(=O)(NCCCNc1nccc(-c2[nH]c(-c3ccccc3)nc2-c2ccc(F)c(O)c2)n1)c1ccc(C(F)(F)F)cc1,50.7%,55.9%,-40.6% (active),59.8%,7.95% (active),19.1%,97.8%,36.6%
CC(C)(C)Nc1nc2c(OCCc3ccccc3)cccn2c1-c1ccc([N+](=O)[O-])cc1,15.2%,95.8%,85.3%,77.6%,7.18% (active),49.7%,49.9%,36.8%
CCc1cc(O)ccc1Nc1cc(-c2ccc(-n3cccn3)cc2)[nH]n1,35.7%,85.7%,33%,63.1%,34.3%,39%,61.5%,16.6%
O=C(CCCCCC/C=C\c1csc(Br)n1)NO,76.3%,103%,84.4%,78.2%,73.1%,52.5%,98.5%,91.7%
CCOC(=O)c1cccc(NC2=C(Cl)C(=O)c3nc(C)ccc3C2=O)c1,56.4%,121%,108%,84.3%,76%,76.7%,122%,105%
O=C(/C=C/c1ccccc1)c1cccc(O)c1,97.8%,95.4%,95.9%,104%,14%,80%,111%,88.8%
CNC(=O)c1cc(N2CCc3cc(NC(=O)Nc4ccc(N5CCN(C)CC5)c(C(F)(F)F)c4)ccc32)ccn1,81.4%,84.9%,82.3%,3.68% (active),-2.1% (active),-47.2% (active),84.9%,29.5%
COc1ccc(C(C)=C(c2ccc(OCCN3CCCCCC3)cc2)c2ccc(OCCN3CCCCCC3)cc2)cc1,-32.2% (active),13.2%,-83.7% (active),-50.4% (active),-72.4% (active),-93% (active),-79.3% (active),-24.8% (active)
Cn1c(SCC(=O)c2ccc(F)cc2)nc2ccccc2c1=O,62.5%,97%,108%,108%,72.7%,89.1%,104%,98.1%
COc1ccccc1/C=C1\Oc2ccc(O)c(O)c2C1=O,86.3%,89.5%,93.4%,105%,88.2%,83.7%,96.8%,99.7%

# Reference: PubChem BioAssay (NCI)
